The record followed here is PubChem BioAssay AID651658 (Broad Institute, 2012).

The structures appear in SMILES notation. The whole screen tested about 340,000 compounds, of which about 5,100 (1.5%) were called active.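 The calls were made as follows: active = mean Tm shift, scaled 0 neutral to 100 positive control, at about 1.3% or above, every replicate too (limit read from the data); inconclusive = no clear call, values can overlap the other calls; inactive = the rest.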 Many of the other results were omitted from the sample, so actives are more common in it than they were.

The target of the experiment is Fibroblast growth factor 22 (Homo sapiens) (UniProt Q9HCT0). Briefly: FGF22 ligand-induced thermal stabilization – biophysical, thermal shift, single point, FGF22 synaptogenesis inhibitor project, primary screen (AID 651658). To be noted: recombinant FGF22 thermal shift, SYPRO orange fluorescence; at 9.99 µM; hits give high values; percent of sucrose octasulfate shift, DMSO zero.
Sequence of Fibroblast growth factor 22 (Homo sapiens) (Q9HCT0 whole entry, looked up): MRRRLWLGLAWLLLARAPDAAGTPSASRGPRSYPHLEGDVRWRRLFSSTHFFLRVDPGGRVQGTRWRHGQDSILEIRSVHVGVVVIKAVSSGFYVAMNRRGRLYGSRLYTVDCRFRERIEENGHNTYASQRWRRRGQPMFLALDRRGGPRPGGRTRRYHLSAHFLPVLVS
For `CC(C)CC(=O)Nc1ccc(Cc2ccncc2)cc1`, the activity (Tm shift, normalised) is -0.02% (inactive).

In the case of `CCn1c(SCC(=O)Nc2nccs2)nnc1-c1ccco1`, the activity (Tm shift, normalised) is 43.5% (active).

For `COc1ccc(CN(C)Cc2nc3cc(OC)c(OC)cc3c(=O)[nH]2)c(OC)c1`, the activity (Tm shift, normalised) was 43.6% (active).

For the compound `CCc1nc2ccccc2c(C(=O)OC2CCCCC2=O)c1C` (stereo unspecified), the activity (Tm shift, normalised) was 0.135% (inactive).

Regarding `COc1cc(C(=O)NCC2(c3ccccc3)CCCC2)ccc1OC(C)C`, the activity (Tm shift, normalised) was -0.207% (inactive).

For `Cc1cccc(C)c1NC(=S)N1CCCCCC1`, the activity (Tm shift, normalised) is -0.275% (inactive).

For the compound `C/C=C/c1ccc([C@@H]2[C@H](CO)N(S(=O)(=O)Cc3ccccc3)C23CN(C(=O)C2CCOCC2)C3)cc1`, the activity (Tm shift, normalised) is -0.098% (inactive).

`O=C(Nc1ccc(C(F)(F)F)cc1)N[C@@H]1CC[C@@H](CCNC(=O)c2ccccc2F)O[C@H]1CO`: the activity (Tm shift, normalised) is 0.08% (inactive).

On to `N#C[C@@H]1[C@H](c2ccc(C#CC3CCCCC3)cc2)[C@@H](CO)N1S(=O)(=O)c1ccccc1`, for which the activity (Tm shift, normalised) is 0.098% (inactive).

With `CCNS(=O)(=O)c1ccc(CCC(=O)N2CCN(c3ccc(OC)cc3)CC2)cc1`, the activity (Tm shift, normalised) is 0.369% (inactive).

Turning to `C[C@@H]1CN([C@@H](C)CO)C(=O)CCCn2cc(nn2)CO[C@@H]1CN(C)S(=O)(=O)c1ccccc1C#N`, the activity (Tm shift, normalised) is -0.156% (inactive).

With `CC(C)=CCc1ccc(O)c(=O)cc1C(C)C`, the activity (Tm shift, normalised) is 43.3% (active).

`COc1ccc(S(=O)(=O)N(C)C[C@@H]2OCCCC[C@@H](C)Oc3ccc(NC(=O)c4ccccc4)cc3C(=O)N([C@@H](C)CO)C[C@H]2C)cc1`: the activity (Tm shift, normalised) was 0.83% (inactive).

In the case of `O=C(C[C@H]1C[C@H]2c3cc(NC(=O)CC4CC4)ccc3O[C@H]2[C@H](CO)O1)NCc1ccccn1`, the activity (Tm shift, normalised) was 0.96% (inactive).

For the compound `COc1cccc(C(=O)n2ccc(-c3cccs3)n2)c1`, the activity (Tm shift, normalised) was -0.099% (inactive).

On to `CC(C)NC(=O)Nc1ccc2c(c1)C(=O)N([C@H](C)CO)C[C@H](C)[C@H](CN(C)C(=O)CCC(F)(F)F)OCCCC[C@H](C)O2`, for which the activity (Tm shift, normalised) was -0.429% (inactive).

`O=C(Nc1ccc(C(F)(F)F)cc1)N[C@@H]1CC[C@H](CC(=O)N2CCCCC2)O[C@H]1CO`: the activity (Tm shift, normalised) is -0.164% (inactive).

For the compound `COc1cccc(C(=O)CC(=O)C(=O)Nc2ccc([N+](=O)[O-])cc2C)c1`, the activity (Tm shift, normalised) is -0.246% (inactive).

Regarding `COc1cccc(S(=O)(=O)N2CCCCN3[C@H](CO)[C@H](c4ccc(-c5ccncc5)cc4)[C@H]3C2)c1`, the activity (Tm shift, normalised) is -0.25% (inactive).

Turning to `Cc1ccc(S(=O)(=O)N(C)C[C@@H]2Oc3ccc(NC(=O)C4CCCCC4)cc3CC(=O)N([C@@H](C)CO)C[C@H]2C)cc1`, the activity (Tm shift, normalised) is -0.112% (inactive).

`O=C(c1ccc2ccccc2n1)N1CCN(c2ccccc2Cl)CC1`: the activity (Tm shift, normalised) was 43.4% (active).

`Cn1c(CCN2CCN(c3ccccn3)CC2)nc2cc(NS(=O)(=O)c3ccc(F)cc3)ccc21`: the activity (Tm shift, normalised) was -0.195% (inactive).

Take `O=C(Cc1ccc(Cl)cc1)NC1CCS(=O)(=O)C1` (stereo unspecified): the activity (Tm shift, normalised) was -0.305% (inactive).

With `Cc1cccc(NC(=O)Nc2ccc3c(c2)OCO3)n1`, the activity (Tm shift, normalised) is 43.6% (active).

Turning to `COc1ccc2c3c(n(C)c2c1)[C@@H](CO)N(C(=O)Nc1ccccc1F)CC31CCN(C(=O)c2ccccc2F)CC1`, the activity (Tm shift, normalised) was -0.032% (inactive).

As to `O=C(C[C@H]1C[C@H]2c3cc(NC(=O)Nc4ccc(F)cc4)ccc3O[C@H]2[C@@H](CO)O1)NCC1CC1`, the activity (Tm shift, normalised) was -0.077% (inactive).

As to `C[C@H](CO)N1C[C@H](C)[C@H](CN(C)C(=O)Cc2ccccn2)Oc2ncc(-c3cncnc3)cc2C1=O`, the activity (Tm shift, normalised) was -0.28% (inactive).

For the compound `O=C(/C=C/c1ccc2c(c1)OCCO2)c1ccc(O)cc1`, the activity (Tm shift, normalised) is 2.05% (active).

Consider `Cc1ccc(NC(=O)c2cccnc2C(=O)Nc2ccc(C)cc2)cc1`, for which the activity (Tm shift, normalised) is 0.363% (inactive).

Take `CO[C@H]1CN(C)C(=O)c2cc(NC(=O)Nc3ccccc3F)ccc2OC[C@H](C)N(C)C[C@H]1C`: the activity (Tm shift, normalised) was -0.052% (inactive).

As for `CCC(C)(C)NC(=O)C(c1cccc(OC)c1OC)N(CC(C)C)C(=O)CCC(=O)Nc1cc(C)on1` (stereo unspecified), the activity (Tm shift, normalised) is 43% (active).

Regarding `CC(=O)NCCc1ccc(S(=O)(=O)Nc2ccc(C)c(S(=O)(=O)N3CCOCC3)c2)cc1`, the activity (Tm shift, normalised) was -0.312% (inactive).

`O=C(OCc1ccc(-c2ccccc2)cc1)c1cccc(O)c1`: the activity (Tm shift, normalised) is -0.21% (inactive).

Turning to `O=S(=O)(c1cccs1)N1CCCc2nc(-c3ccc(Br)cc3)ccc21`, the activity (Tm shift, normalised) was 0.061% (inactive).

For the compound `O=C(NN1C(=O)C2C3C=CC(O3)C2C1=O)c1ccccc1` (stereo unspecified), the activity (Tm shift, normalised) was 1.65% (active).

For the compound `COc1ccccc1C#Cc1cnc2c(c1)C(=O)N([C@@H](C)CO)C[C@@H](C)[C@@H](CN(C)C(=O)CN(C)C)O2`, the activity (Tm shift, normalised) is -0.154% (inactive).

Take `Cc1ccc(CN2CCN(Cc3cn(C)nc3-c3ccccc3)CC2CCO)o1` (stereo unspecified): the activity (Tm shift, normalised) is -0.412% (inactive).

For the compound `COc1cc(/C=C(\C#N)c2nc3ccccc3[nH]2)ccc1O`, the activity (Tm shift, normalised) is 2.24% (active).

As to `O=C(Nc1cc(F)ccc1F)N1C[C@H]2[C@@H](c3ccccc31)[C@@H](CO)N2C(=O)c1ccccc1`, the activity (Tm shift, normalised) is 0.029% (inactive).

Turning to `C[C@@H]1CN([C@H](C)CO)C(=O)c2cc(NC(=O)Nc3cccc4ccccc34)ccc2O[C@H]1CN(C)C(=O)Nc1ccccc1`, the activity (Tm shift, normalised) is -0.15% (inactive).

Consider `COc1ccc(/C=C(/NC(=O)c2ccccc2)C(=O)Nc2cccc(C(=O)O)c2)cc1`, for which the activity (Tm shift, normalised) is -0.131% (inactive).

Take `O=C(COc1coc(CN2CCN(c3ccccc3F)CC2)cc1=O)N1CCc2ccccc21`: the activity (Tm shift, normalised) is -0.217% (inactive).

On to `C[C@@H]1CN([C@H](C)CO)S(=O)(=O)c2ccc(-c3ccncc3)cc2O[C@H]1CN(C)S(=O)(=O)c1ccccc1F`, for which the activity (Tm shift, normalised) was -0.04% (inactive).

Turning to `COc1ccc(OCc2n[nH]c(=S)n2N)cc1`, the activity (Tm shift, normalised) is 0.243% (inactive).

Turning to `CCc1ccccc1NC(=O)CN1CCN(C(=O)c2cc(C3CC3)nn2-c2ccccc2)CC1`, the activity (Tm shift, normalised) is 44.1% (active).

Consider `C[C@@H]1CN([C@H](C)CO)C(=O)c2cc(NS(=O)(=O)c3cccs3)ccc2O[C@@H](C)CCCCO[C@@H]1CN(C)C(=O)c1ccncc1`, for which the activity (Tm shift, normalised) was -0.018% (inactive).

Turning to `Cc1cccc(S(=O)(=O)N2C[C@@H](O)COC[C@H]3O[C@H](CC(=O)N4CCN(C)CC4)CC[C@@H]32)c1`, the activity (Tm shift, normalised) was -0.222% (inactive).

With `Cc1ccc(NC(=O)CSc2nc(CSc3ccc(C)cc3)cc(=O)[nH]2)cc1`, the activity (Tm shift, normalised) was 44% (active).

As for `Cc1cccc(CN2CCN(C3CN(Cc4ccccc4)S(=O)(=O)C3)CC2)c1` (stereo unspecified), the activity (Tm shift, normalised) was -0.158% (inactive).

With `COc1ccc(S(=O)(=O)N(C)C[C@@H]2OCCCC[C@H](C)Oc3ccc(NC(=O)NC(C)C)cc3C(=O)N([C@@H](C)CO)C[C@@H]2C)cc1`, the activity (Tm shift, normalised) was -0.199% (inactive).

Turning to `C[C@@H]1CN([C@@H](C)CO)S(=O)(=O)c2ccc(C#C[C@@H](C)O)cc2O[C@@H]1CN(C)C(=O)CN(C)C`, the activity (Tm shift, normalised) was -0.212% (inactive).

With `Cc1cccc(-c2ccc([C@@H]3[C@@H](CO)N4CCCCN(S(=O)(=O)c5cccs5)C[C@H]34)cc2)c1`, the activity (Tm shift, normalised) is -0.206% (inactive).

On to `CNC(=O)/C(C#N)=C/c1c(F)cccc1Cl`, for which the activity (Tm shift, normalised) is 0.243% (inactive).

For the compound `O=S(=O)(c1ccccc1)N(Cc1cccc(F)c1)c1ccccc1`, the activity (Tm shift, normalised) was -0.239% (inactive).

As for `CO[C@@H]1CN(C)C(=O)c2cc(NS(=O)(=O)c3cccc(F)c3)ccc2OC[C@@H](C)NC[C@@H]1C`, the activity (Tm shift, normalised) was -0.14% (inactive).

On to `CCCC(=O)N1CC2(CCN(C(=O)C3CC3)CC2)c2c(n(C)c3cc(OC)ccc23)[C@H]1CO`, for which the activity (Tm shift, normalised) was 0.143% (inactive).

For `O=C(CN1C(=O)NC2(CCCCCC2)C1=O)NC1CC1`, the activity (Tm shift, normalised) was -0.266% (inactive).

For `COc1ccc(Cn2c(-c3ccc(Cl)cc3)c[n+]3ccccc23)cc1`, the activity (Tm shift, normalised) is 44% (active).

As for `C[C@H]1CN([C@@H](C)CO)C(=O)c2cc(N(C)C)ccc2O[C@@H]1CN(C)Cc1ccccc1`, the activity (Tm shift, normalised) was 0.118% (inactive).

Consider `COc1ccc(CNC(=O)C2CCN(S(C)(=O)=O)CC2)cc1`, for which the activity (Tm shift, normalised) was 43.4% (active).

Consider `CC1CN(C(=O)c2cccc(NS(=O)(=O)c3ccc(Br)cc3)c2)CC(C)O1` (stereo unspecified), for which the activity (Tm shift, normalised) is 0.103% (inactive).

Take `O=S(=O)(c1ccccc1)c1nc(-c2ccccc2)oc1NCCCN1CCOCC1`: the activity (Tm shift, normalised) is 0.296% (inactive).

Regarding `Cc1ccc(S(=O)(=O)N2CCN(C(=O)COC(=O)c3c(C)noc3C)CC2)c(C)c1`, the activity (Tm shift, normalised) was -0.319% (inactive).

Turning to `C[C@H](CO)N1C[C@H](C)[C@H](CN(C)C(=O)NC2CCCCC2)Oc2c(NC(=O)C3CC3)cccc2C1=O`, the activity (Tm shift, normalised) was -0.273% (inactive).

As to `CO[C@@H](CN(C)S(=O)(=O)c1ccccc1)[C@@H](C)CN(Cc1ccccc1Cl)[C@H](C)CO`, the activity (Tm shift, normalised) was 0.183% (inactive).

Regarding `C[C@@H]1CN([C@@H](C)CO)C(=O)c2cccc(NC(=O)Nc3ccc(C(F)(F)F)cc3)c2O[C@@H]1CN(C)S(=O)(=O)c1ccc(F)cc1`, the activity (Tm shift, normalised) was -0.433% (inactive).

Consider `Cc1cc(=O)[nH]c(SCC(=O)Nc2ccc(Br)cc2)n1`, for which the activity (Tm shift, normalised) is -0.265% (inactive).

Take `CCn1c(SCC(=O)N(C)C2CCS(=O)(=O)C2)nnc1-c1cccs1` (stereo unspecified): the activity (Tm shift, normalised) was 43.9% (active).

`C[C@@H]1CN([C@@H](C)CO)S(=O)(=O)c2ccc(-c3ccc(C#N)cc3)cc2O[C@H]1CN(C)Cc1ccccn1`: the activity (Tm shift, normalised) is -0.176% (inactive).

As to `O=C(C[C@H]1CC[C@@H](NC(=O)Nc2ccc(F)cc2)[C@@H](CO)O1)NCCN1CCCC1`, the activity (Tm shift, normalised) was -0.13% (inactive).

Take `CC1CCN(S(=O)(=O)c2ccc3c(c2)n(C)c(=O)n3C)CC1`: the activity (Tm shift, normalised) was 0.113% (inactive).

For the compound `COc1ccccc1-c1ccc2c(c1)O[C@@H](CN(C)C(=O)Nc1ccccc1)[C@H](C)CN([C@@H](C)CO)S2(=O)=O`, the activity (Tm shift, normalised) is 0.048% (inactive).

Regarding `CC(C)c1ccc(OCC(O)CN2CCN(c3ccccn3)CC2)cc1` (stereo unspecified), the activity (Tm shift, normalised) was -0.21% (inactive).

Turning to `Cc1ccc(CS(=O)(=O)CCC(=O)NCc2ccc(F)cc2)cc1`, the activity (Tm shift, normalised) was -0.138% (inactive).

With `COc1ccc(C(=O)OCc2cc(=O)n3ccsc3n2)cc1F`, the activity (Tm shift, normalised) was 44% (active).

Turning to `COc1cccc(/C=C2/SC(=S)N(CC(=O)NC3C=CS(=O)(=O)C3)C2=O)c1` (stereo unspecified), the activity (Tm shift, normalised) is -0.111% (inactive).
